In PubChem BioAssay (NCATS):
A number with no mark means an inactive call. Records with an inconclusive call do not appear. Activity calls are given as the source filed them. Unless noted, calls follow the shape of the dose curve; as a rule, active = well fitted curve in either direction with a large enough effect (not every such curve was filed as active); inconclusive = small, poorly fitted or top-dose-only effect, or another doubt; inactive = flat fitted curve, though single readings scatter.

What was measured:
[1] = AP1 Signaling Pathway (AID 357); details: ME-180 AP-1-bla reporter, EGF-induced, beta-lactamase ratio, 5 h; at 17.2 µM (top of the series) unless noted; also: % is scaled to controls: 0 for no effect and ±100 for the full control effect
Method in brief: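 ME-180 cells with beta-lactamase reporter under AP-1 response element, stimulated with EC50 EGF; compounds tested in titration series, 5 h at 37 °C. CCF4 substrate added 2.5 h at room temperature; 460/530 nm emission ratio gave %activity and AC50.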

[2] = NFAT Signaling Pathway (AID 444); details: Jurkat NFAT-bla M1, carbachol, beta-lactamase ratio, 5 h; at 17.2 µM (top of the series) unless noted;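 also: carbachol stimulus at about its EC50 of 1 µM final; % is scaled to controls: 0 for no effect and ±100 for the full control effect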
Method in brief: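 Read-out: CCF4 FRET ratio (460 nm/530 nm) after 1 h RT dye loading, used for %activity and AC50 from titration series. Cells: Jurkat NFAT-β-lactamase/M1 line, treated with compound plus 1 uM carbachol for 5 h, 37 °C.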

[3] = Stat Signaling Pathway (AID 446); details: ME-180 SIE beta-lactamase reporter, IL-6 stimulated, 5 h; at 17.2 µM (top of the series) unless noted;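 also: ME-180 cervical cancer cells given 40 pM IL-6 alongside compound; SIE-controlled beta-lactamase reporter measured as 460/530 nm FRET emission ratio; % is scaled to controls: 0 for no effect and ±100 for the full control effect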
Method in brief: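 ME-180 SIE-bla cells; overnight plating; cpd + IL-6 40 pM, 5 h, 37 C; LiveBLAzer 2.5 h RT; 460/530 nm emission ratio. Normalized to 300 pM IL-6 and 125 nM JAK inhibitor controls.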

[4] = biological target: Glucocorticoid receptor (Homo sapiens) (UniProt P04150); test: GR-GFP Redistribution (AID 450;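 active = compounds whose dose series gives a full or clear partial fitted curve of increased nuclear translocation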; also: potency is read from the fitted curve at half-maximal effect)
Chain of Glucocorticoid receptor (Homo sapiens) (P04150 whole entry, looked up): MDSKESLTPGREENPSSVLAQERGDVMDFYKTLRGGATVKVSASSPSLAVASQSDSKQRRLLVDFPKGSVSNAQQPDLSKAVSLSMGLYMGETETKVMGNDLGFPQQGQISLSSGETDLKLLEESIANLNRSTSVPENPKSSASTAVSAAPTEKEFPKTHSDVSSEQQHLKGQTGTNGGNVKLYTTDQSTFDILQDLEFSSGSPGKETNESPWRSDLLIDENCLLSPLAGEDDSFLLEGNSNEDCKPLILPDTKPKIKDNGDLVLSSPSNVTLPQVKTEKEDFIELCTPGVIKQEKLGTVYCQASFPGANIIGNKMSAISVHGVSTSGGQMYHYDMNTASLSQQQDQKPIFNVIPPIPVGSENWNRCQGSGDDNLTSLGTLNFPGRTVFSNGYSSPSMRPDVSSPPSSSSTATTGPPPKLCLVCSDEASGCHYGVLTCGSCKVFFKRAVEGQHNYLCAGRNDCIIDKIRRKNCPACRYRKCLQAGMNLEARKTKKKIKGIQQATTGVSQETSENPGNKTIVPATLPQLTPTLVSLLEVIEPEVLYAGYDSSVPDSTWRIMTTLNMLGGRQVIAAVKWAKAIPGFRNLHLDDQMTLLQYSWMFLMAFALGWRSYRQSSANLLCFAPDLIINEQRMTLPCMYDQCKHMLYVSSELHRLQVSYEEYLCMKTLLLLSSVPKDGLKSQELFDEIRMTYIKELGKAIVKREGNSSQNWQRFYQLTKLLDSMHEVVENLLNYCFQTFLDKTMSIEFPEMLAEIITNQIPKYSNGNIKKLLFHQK

| SMILES | activity change, negative = inhibition [1] | activity change, negative = inhibition [2] | activity, negative = inhibition [3] | Potency [4] |
| --- | --- | --- | --- | --- |
| CSC1=C(C#N)C(C)CC(=O)N1 (stereo not given) | 3.08% | -0.632% | 3.87% | > 20.6 µM |
| c1ccc(CSc2nnc(SCc3ccccn3)s2)nc1 | -9.4% | 3.91% | -4.62% | > 20.6 µM |
| O=C(CC1SC2=NCCN2C1=O)Nc1ccccc1 (stereo not given) | 4.21% | 19% | -5.25% | > 20.6 µM |
| C=C(C)C1Cc2c(C)nn(-c3nc(C)cc(C)n3)c2C1 (stereo not given) | -4.28% | 10.4% | 0.182% | > 20.6 µM |
| CSc1nc2sc3c(c2c2nncn12)CCC3 | -7.57% | -18% | -3.42% | > 20.6 µM |
| CCOC(=O)C1Cc2c([nH]c3ccccc23)C(C)N1 (stereo not given) | -10.7% | 2.1% | -9.52% | > 20.6 µM |
| COC(=O)c1ccc(C2/C(=C(/O)c3ccc(OC)cc3)C(=O)C(=O)N2c2cc(C)on2)cc1 (stereo not given) | -14% | -13.5% | -20.1% | > 20.6 µM |
| CSc1nc(Oc2ccc(=O)[nH]n2)nc(N(C)C)n1 | 0.488% | -5.44% | 3.84% | > 20.6 µM |
| CCOCCn1c(SC)nc2c1c(=O)[nH]c(=O)n2C | 11% | -1.92% | -1.1% | > 20.6 µM |
| COc1cccc2c(=O)c(SC(F)(F)C(F)C(F)(F)F)c(C)[nH]c12 (stereo not given) | -13.4% | 4.93% | 2.33% | > 20.6 µM |
| Cc1nnc2n(-c3ccccc3)c(=O)c3c4c(sc3n12)CCCC4 | 21.9% | -2.17% | 10.4% | > 20.6 µM |
| CCCn1nc(Oc2nc(SC)nc(N(C)C)n2)ccc1=O | 12.8% | -5.95% | -17.7% | > 20.6 µM |
| Cc1ccc2c(c1)C(CCN)C(=O)N2Cc1ccccc1 (stereo not given) | 19.6% | -9.23% | 5.36% | > 20.6 µM |
| Cc1c(C2Nc3ccccc3NC3=C2C(=O)CC(C)(C)C3)cnn1C (stereo not given) | -9.46% | -5.95% | 14.2% | > 20.6 µM |
| CCOCCN(C(=O)COC)c1cccc(OC)c1 | 20.2% | 2.78% | 6.59% | > 20.6 µM |
| Cc1ccc(S(=O)(=O)N(CC(O)CN(C)C)c2ccccc2)cc1 (stereo not given) | 6.2% | -0.131% | 7.64% | > 20.6 µM |
| COc1ccccc1-n1c(N)c(C(=O)NCC2CCCO2)c2nc3ccccc3nc21 (stereo not given) | 19.4% | 21.4% | -0.0521% | > 20.6 µM |
| COc1ccc(Nc2nnc(C)c3ccccc23)cc1C(N)=O | -4.55% | 10.7% | -9.16% | > 20.6 µM |
| O=C(Nc1cccnc1)c1cccnc1 | 11.7% | -7.91% | 4.68% | > 20.6 µM |
| CCN(CC)CCCN1C(=O)C(=O)/C(=C(/O)c2ccc(OC)cc2)C1c1ccco1 (stereo not given) | 9.88% | -12.1% | 10.8% | > 20.6 µM |
| Cc1cc(C)n(Cc2cc(C)c(Cn3nc(C)cc3C)cc2C)n1 | 14.4% | -3.13% | -5.55% | > 20.6 µM |
| CCN(CC)CCOC(=O)C1(c2ccc(OC)c(OC)c2)CCCC1 | 10.4% | -82.2% (active) | 11% | > 20.6 µM |
| CCCCc1cc(=O)oc2c(CN3CCCC3)c(O)ccc12 | 9.79% | 2.24% | 3.31% | > 20.6 µM |

| SMILES | activity change, negative = inhibition [1] | activity change, negative = inhibition [2] | activity, negative = inhibition [3] | Potency [4] |
| --- | --- | --- | --- | --- |
| O=C(O)c1ccnc(C(=O)O)c1 | 8.01% | 0.361% | 10.5% | > 20.6 µM |
| Cc1cc(NC(CC(C)C)C(=O)O)nc(Cc2ccccc2)n1 (stereo not given) | 0.713% | 7.49% | 5.49% | > 20.6 µM |
| CN1CCc2c(sc3c2C(=O)NC(c2ccco2)N3)C1 (stereo not given) | -0.778% | -3.54% | 23.6% | > 20.6 µM |
| COC(=O)CN1C2(C#N)CCCCC2CC2CCCCC21C#N (stereo not given) | 2.79% | -12.3% | 13% | > 20.6 µM |
| Cn1c(=O)n(CCc2ccccc2)c(=O)c2c1ncn2Cc1ccccc1 | -15.9% | -7.53% | -18.1% | > 20.6 µM |
| N/C(CCN1CCCCC1)=N/O | 8.61% | -6.23% | 2.5% | > 20.6 µM |
| CCCc1nc2n[nH]c(N)c2c2c1CCCC2 | 6.52% | -0.387% | 12.6% | > 20.6 µM |
| Cc1ccc(-c2nn(C)c(=O)c3ccccc23)cc1CN1CCOCC1 | 16.4% | -19.8% | -0.983% | > 20.6 µM |
| CCSc1nnc(N(CCC#N)CCC#N)s1 | 8.14% | -7.48% | -1.67% | > 20.6 µM |
| CCCCc1nc(N2CCOCC2)c(C#N)c2c1CCCC2 | -10.8% | -27.2% | -8.28% | > 20.6 µM |
| COc1cc(C)nc(N(C)S(=O)(=O)c2ccccc2Cl)n1 | -3.56% | -19.3% | 1.54% | > 20.6 µM |
| CN1C(=O)N(c2ccccc2)C(Nc2nncs2)C1(C)C (stereo not given) | 2.23% | -8.24% | -1.47% | > 20.6 µM |
| C=C1[C@@H](C)C2[C@H](Cc3ccccc3)NC(=O)[C@]23OC(=O)CC[C@H](O)CCC[C@H](C)C/C=C/[C@H]3[C@@H]1O (stereo not given in full) | -80.8% (active) | -7.27% | -14.9% | > 20.6 µM |
| Cc1ccc(NC(=O)c2cc(N3CCOCC3)nc3ccccc23)cc1 | -15.5% | 19.3% | -12.2% | > 20.6 µM |
| COc1cccc(C2/C(=C(\O)c3ccc4c(c3)OCCO4)C(=O)C(=O)N2CCN(C)C)c1 (stereo not given) | -3.08% | 2.4% | 9.63% | > 20.6 µM |
| COc1ccc(C2NC3=C(CCC3)C3(C#N)C(OC)(OC)N=C(N)C23C#N)cc1 (stereo not given) | -8.29% | 6.55% | -5.86% | > 20.6 µM |
| NC(=O)c1ccccc1OCCOCCOCCOc1ccccc1C(N)=O | -9.33% | -4.35% | -0.51% | > 20.6 µM |
| COc1ccc(OC)c(C2=Nn3c(nnc3C3CCCCC3)SC2)c1 | -18.2% | -5.08% | -1.6% | > 20.6 µM |
| CCCc1cc(=O)oc2c(CN3CCCC3)c(O)ccc12 | -13.6% | 8.87% | 2.68% | > 20.6 µM |
| CCOC(=O)N1CCN(C2OC(=O)c3ccccc32)CC1 (stereo not given) | 0.827% | 27.2% | 25.6% | > 20.6 µM |
| CCCCOc1ccc(-c2nnc(N)s2)cc1 | 2.03% | 25.3% | 10.7% | > 20.6 µM |
| O=C(NCc1ccco1)c1ccc(=O)[nH]n1 | -6.2% | -1.91% | -5.82% | > 20.6 µM |
